# Laboratory results reported in ChEMBL document CHEMBL1961873, “Compounds: GSK PKIS; Assays: Nanosyn kinase panel” (2012).
# Experiments:
# [1] = biological target: 5'-AMP-activated protein kinase catalytic subunit alpha-2 (Homo sapiens) (UniProt P54646); settings: at 1 µM
# [2] = biological target: T1, NUAK family SNF1-like kinase 1 (Homo sapiens) (UniProt O60285); settings: at 0.1 µM
# T1 sequence (whole entry): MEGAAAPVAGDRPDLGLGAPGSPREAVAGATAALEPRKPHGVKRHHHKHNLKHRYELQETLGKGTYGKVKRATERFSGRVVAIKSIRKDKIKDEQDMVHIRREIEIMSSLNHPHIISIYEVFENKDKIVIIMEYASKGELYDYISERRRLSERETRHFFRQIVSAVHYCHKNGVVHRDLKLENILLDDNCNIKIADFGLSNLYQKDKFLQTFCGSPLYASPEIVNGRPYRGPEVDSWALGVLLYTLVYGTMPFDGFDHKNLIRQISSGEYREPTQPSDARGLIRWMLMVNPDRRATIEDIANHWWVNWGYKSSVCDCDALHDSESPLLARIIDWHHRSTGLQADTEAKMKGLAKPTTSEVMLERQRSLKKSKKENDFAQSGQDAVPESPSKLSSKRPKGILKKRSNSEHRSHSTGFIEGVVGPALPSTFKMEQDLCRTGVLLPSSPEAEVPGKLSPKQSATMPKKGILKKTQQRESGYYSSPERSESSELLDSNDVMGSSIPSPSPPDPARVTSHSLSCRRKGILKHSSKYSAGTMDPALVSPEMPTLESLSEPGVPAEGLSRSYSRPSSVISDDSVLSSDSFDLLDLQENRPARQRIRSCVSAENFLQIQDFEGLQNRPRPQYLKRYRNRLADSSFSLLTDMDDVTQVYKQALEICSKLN
# [3] = biological target: T1, NUAK family SNF1-like kinase 1 (Homo sapiens); settings: at 1 µM
# [4] = biological target: T2, Serine/threonine-protein kinase BRSK1 (Homo sapiens) (UniProt Q8TDC3); settings: at 0.1 µM
# T2 sequence (whole entry): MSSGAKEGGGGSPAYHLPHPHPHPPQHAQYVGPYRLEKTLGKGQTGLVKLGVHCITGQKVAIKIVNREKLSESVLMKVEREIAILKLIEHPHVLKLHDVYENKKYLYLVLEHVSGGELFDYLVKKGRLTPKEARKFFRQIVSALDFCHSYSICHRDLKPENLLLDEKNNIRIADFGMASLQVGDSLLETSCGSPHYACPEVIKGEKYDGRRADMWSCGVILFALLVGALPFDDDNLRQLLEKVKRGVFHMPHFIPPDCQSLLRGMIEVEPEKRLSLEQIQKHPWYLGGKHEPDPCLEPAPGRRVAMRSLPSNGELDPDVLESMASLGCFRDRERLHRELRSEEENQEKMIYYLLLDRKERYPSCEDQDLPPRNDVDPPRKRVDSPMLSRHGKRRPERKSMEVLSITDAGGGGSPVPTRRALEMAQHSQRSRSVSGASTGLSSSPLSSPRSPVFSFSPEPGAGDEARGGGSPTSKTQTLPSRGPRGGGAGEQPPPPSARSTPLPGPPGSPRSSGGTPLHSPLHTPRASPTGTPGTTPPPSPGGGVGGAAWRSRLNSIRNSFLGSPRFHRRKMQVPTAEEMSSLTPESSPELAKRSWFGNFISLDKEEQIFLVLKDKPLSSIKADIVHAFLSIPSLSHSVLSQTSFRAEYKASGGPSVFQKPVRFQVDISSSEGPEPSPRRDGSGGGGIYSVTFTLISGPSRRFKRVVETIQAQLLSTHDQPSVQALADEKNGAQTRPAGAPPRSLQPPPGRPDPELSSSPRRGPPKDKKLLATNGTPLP
# [5] = biological target: T2, Serine/threonine-protein kinase BRSK1 (Homo sapiens); settings: at 1 µM
# [6] = biological target: T3, Serine/threonine-protein kinase BRSK2 (Homo sapiens) (UniProt Q8IWQ3); settings: at 0.1 µM
# T3 sequence (whole entry): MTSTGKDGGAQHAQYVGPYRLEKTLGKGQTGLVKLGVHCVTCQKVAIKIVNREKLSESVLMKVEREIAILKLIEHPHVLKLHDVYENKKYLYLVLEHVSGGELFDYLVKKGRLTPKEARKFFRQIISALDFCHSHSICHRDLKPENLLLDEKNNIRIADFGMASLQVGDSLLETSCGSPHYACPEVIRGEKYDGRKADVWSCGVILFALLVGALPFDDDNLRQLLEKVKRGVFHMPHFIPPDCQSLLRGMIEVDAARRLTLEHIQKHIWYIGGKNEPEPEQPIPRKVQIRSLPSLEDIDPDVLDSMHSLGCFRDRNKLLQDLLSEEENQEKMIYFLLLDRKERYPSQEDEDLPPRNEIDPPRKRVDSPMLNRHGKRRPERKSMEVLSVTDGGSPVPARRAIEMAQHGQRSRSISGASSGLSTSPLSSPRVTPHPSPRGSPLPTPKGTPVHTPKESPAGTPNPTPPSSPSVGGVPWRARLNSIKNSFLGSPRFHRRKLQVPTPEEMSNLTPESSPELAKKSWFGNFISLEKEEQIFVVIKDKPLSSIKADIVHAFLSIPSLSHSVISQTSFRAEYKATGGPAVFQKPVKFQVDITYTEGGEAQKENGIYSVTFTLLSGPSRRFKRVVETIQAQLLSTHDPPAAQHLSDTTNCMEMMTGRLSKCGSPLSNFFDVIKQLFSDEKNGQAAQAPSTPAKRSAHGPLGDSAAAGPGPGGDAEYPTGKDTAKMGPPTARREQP
# [7] = biological target: T3, Serine/threonine-protein kinase BRSK2 (Homo sapiens); settings: at 1 µM
# [8] = biological target: Calcium/calmodulin-dependent protein kinase type 1D (Homo sapiens) (UniProt Q8IU85); settings: at 0.1 µM
# [9] = biological target: Calcium/calmodulin-dependent protein kinase type 1D (Homo sapiens) (UniProt Q8IU85); settings: at 1 µM
# [10] = biological target: Calcium/calmodulin-dependent protein kinase type II subunit alpha (Homo sapiens) (UniProt Q9UQM7); settings: at 0.1 µM
# [11] = biological target: Calcium/calmodulin-dependent protein kinase type II subunit alpha (Homo sapiens) (UniProt Q9UQM7); settings: at 1 µM
# [12] = biological target: Calcium/calmodulin-dependent protein kinase type II subunit delta (Homo sapiens) (UniProt Q13557); settings: at 0.1 µM
# [13] = biological target: Calcium/calmodulin-dependent protein kinase type II subunit delta (Homo sapiens) (UniProt Q13557); settings: at 1 µM
# [14] = biological target: T4, Calcium/calmodulin-dependent protein kinase type IV (Homo sapiens) (UniProt Q16566); settings: at 0.1 µM
# T4 sequence (whole entry): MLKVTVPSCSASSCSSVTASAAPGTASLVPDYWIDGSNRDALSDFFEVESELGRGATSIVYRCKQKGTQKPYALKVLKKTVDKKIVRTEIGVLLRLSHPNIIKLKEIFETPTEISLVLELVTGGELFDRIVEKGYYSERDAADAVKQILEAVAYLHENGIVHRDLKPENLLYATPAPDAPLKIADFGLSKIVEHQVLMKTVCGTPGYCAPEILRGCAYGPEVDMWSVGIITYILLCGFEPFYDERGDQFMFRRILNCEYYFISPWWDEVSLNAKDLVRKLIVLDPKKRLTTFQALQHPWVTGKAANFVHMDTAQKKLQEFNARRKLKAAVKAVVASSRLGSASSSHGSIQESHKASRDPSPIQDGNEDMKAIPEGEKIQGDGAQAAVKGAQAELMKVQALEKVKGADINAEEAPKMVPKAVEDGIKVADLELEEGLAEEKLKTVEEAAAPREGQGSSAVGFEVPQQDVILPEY
# [15] = biological target: T4, Calcium/calmodulin-dependent protein kinase type IV (Homo sapiens); settings: at 1 µM
# [16] = biological target: T5, Serine/threonine-protein kinase Chk1 (Homo sapiens) (UniProt O14757); settings: at 0.1 µM
# T5 sequence (whole entry): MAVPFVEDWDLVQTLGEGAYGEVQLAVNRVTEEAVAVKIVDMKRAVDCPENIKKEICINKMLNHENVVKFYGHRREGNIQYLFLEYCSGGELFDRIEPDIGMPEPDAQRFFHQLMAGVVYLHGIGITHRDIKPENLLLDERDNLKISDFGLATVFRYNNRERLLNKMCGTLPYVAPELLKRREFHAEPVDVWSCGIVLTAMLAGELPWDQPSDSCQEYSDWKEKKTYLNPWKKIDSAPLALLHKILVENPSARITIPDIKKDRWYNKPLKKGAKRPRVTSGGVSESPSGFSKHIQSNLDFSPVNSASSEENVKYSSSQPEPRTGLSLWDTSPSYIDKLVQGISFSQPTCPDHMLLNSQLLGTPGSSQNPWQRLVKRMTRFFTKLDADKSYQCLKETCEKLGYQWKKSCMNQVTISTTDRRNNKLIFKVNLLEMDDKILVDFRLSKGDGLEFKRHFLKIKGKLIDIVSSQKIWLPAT
# [17] = biological target: T5, Serine/threonine-protein kinase Chk1 (Homo sapiens); settings: at 1 µM
# [18] = biological target: Serine/threonine-protein kinase Chk2 (Homo sapiens) (UniProt O96017); settings: at 0.1 µM
# [19] = biological target: Serine/threonine-protein kinase Chk2 (Homo sapiens) (UniProt O96017); settings: at 1 µM
# [20] = biological target: Death-associated protein kinase 1 (Homo sapiens) (UniProt P53355); settings: at 0.1 µM;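 note: reported figure is the mean inhibition of DAPK1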
# Chain of Death-associated protein kinase 1 (Homo sapiens) (P53355 whole entry, looked up): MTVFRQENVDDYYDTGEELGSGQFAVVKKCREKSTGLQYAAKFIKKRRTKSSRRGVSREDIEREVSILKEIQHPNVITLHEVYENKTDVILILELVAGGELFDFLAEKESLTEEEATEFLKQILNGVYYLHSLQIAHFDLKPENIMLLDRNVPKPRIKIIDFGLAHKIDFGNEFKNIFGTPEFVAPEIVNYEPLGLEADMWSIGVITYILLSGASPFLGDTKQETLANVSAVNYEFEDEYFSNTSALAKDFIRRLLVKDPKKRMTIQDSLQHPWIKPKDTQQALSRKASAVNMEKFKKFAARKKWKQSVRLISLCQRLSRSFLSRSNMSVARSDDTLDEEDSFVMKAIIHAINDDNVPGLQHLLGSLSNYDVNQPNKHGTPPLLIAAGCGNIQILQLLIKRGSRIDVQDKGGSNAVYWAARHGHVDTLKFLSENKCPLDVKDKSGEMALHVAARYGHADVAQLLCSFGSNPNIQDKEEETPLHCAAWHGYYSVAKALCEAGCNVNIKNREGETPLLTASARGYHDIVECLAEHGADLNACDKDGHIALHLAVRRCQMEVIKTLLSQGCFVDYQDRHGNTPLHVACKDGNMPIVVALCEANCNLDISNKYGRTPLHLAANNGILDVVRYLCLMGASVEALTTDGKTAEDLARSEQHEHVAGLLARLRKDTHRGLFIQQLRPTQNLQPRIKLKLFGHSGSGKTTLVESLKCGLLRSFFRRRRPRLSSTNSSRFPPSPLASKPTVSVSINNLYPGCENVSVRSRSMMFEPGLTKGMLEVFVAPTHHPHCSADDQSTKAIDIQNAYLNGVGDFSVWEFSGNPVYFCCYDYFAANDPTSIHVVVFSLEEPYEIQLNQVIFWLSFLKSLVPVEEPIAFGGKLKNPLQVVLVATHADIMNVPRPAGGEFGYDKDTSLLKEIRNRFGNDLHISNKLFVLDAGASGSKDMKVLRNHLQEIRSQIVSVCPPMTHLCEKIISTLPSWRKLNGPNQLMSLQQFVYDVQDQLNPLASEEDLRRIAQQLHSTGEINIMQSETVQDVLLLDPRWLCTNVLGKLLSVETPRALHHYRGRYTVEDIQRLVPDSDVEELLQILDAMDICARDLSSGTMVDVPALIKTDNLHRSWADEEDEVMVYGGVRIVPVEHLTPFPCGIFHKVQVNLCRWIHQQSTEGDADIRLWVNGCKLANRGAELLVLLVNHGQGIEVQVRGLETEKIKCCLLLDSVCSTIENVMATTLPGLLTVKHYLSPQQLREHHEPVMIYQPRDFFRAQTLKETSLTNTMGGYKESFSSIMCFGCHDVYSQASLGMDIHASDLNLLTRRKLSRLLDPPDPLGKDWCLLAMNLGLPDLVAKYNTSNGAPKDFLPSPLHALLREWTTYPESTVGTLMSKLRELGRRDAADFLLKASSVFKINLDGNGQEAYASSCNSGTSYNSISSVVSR
# Chain of Calcium/calmodulin-dependent protein kinase type II subunit alpha (Homo sapiens) (Q9UQM7 whole entry): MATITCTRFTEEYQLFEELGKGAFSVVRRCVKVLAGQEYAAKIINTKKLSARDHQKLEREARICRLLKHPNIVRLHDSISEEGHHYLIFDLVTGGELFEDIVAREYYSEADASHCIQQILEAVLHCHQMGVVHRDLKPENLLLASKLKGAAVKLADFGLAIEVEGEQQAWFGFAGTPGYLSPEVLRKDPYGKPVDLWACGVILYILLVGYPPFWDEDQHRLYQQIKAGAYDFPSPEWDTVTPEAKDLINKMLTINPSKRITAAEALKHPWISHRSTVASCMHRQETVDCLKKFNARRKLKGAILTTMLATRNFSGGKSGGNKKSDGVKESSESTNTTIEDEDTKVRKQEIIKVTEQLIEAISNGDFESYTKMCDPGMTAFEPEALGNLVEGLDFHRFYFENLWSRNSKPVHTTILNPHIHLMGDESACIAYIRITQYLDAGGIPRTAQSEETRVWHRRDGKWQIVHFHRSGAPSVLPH
# Chain of Calcium/calmodulin-dependent protein kinase type II subunit delta (Homo sapiens) (Q13557 whole entry): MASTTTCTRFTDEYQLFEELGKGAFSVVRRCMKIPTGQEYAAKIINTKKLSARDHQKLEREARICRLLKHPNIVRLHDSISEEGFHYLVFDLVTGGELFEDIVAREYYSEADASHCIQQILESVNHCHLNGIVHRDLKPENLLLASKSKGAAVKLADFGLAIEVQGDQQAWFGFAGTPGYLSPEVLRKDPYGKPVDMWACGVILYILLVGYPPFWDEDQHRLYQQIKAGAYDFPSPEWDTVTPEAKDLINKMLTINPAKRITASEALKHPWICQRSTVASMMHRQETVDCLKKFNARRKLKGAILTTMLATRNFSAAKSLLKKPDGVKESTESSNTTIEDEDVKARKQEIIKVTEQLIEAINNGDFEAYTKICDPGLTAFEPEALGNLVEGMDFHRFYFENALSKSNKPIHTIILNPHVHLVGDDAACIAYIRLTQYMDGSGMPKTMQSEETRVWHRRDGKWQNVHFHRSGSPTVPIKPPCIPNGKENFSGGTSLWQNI
# Chain of Calcium/calmodulin-dependent protein kinase type 1D (Homo sapiens) (Q8IU85 whole entry, looked up): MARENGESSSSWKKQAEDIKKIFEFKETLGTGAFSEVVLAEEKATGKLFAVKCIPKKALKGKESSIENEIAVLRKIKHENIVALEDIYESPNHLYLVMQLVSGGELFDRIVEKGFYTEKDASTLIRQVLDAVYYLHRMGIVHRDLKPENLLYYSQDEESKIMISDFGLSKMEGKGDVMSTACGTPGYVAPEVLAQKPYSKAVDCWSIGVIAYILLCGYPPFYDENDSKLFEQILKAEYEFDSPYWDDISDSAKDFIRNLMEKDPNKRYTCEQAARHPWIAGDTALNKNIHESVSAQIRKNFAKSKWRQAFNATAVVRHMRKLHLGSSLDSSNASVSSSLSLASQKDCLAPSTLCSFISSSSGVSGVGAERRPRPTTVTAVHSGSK
# Chain of 5'-AMP-activated protein kinase catalytic subunit alpha-2 (Homo sapiens) (P54646 whole entry, looked up): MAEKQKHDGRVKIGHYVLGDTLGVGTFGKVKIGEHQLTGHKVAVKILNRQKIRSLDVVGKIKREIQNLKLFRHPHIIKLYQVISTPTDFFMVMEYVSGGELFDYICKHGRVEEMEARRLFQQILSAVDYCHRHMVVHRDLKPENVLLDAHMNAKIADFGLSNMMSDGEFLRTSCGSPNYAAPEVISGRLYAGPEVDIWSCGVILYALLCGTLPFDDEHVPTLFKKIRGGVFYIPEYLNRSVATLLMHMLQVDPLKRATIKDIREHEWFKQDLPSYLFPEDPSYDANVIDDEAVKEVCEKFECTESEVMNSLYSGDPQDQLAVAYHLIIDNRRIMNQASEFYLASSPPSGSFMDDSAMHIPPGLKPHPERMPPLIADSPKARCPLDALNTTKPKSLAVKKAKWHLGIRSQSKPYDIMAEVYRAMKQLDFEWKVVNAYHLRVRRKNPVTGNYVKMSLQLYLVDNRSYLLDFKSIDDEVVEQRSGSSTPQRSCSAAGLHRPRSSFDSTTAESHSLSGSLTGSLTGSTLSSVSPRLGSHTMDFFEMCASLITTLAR
# Chain of Serine/threonine-protein kinase Chk2 (Homo sapiens) (O96017 whole entry): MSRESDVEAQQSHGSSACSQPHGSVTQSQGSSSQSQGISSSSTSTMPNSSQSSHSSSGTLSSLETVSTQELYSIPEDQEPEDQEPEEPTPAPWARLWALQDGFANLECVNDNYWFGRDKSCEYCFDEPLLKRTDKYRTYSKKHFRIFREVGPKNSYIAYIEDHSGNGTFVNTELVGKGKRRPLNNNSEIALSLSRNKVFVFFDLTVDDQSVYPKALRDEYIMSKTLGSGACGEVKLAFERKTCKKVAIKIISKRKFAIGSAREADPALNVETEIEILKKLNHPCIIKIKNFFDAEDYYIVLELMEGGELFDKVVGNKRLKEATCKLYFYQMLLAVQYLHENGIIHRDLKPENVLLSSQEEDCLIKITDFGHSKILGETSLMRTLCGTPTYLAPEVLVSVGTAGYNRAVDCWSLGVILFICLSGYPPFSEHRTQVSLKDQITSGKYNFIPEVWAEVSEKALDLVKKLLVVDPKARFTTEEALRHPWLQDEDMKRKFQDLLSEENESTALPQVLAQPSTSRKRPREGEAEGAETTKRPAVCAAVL
SMILES,inhibition [1] [%],inhibition [2] [%],inhibition [3] [%],inhibition [4] [%],inhibition [5] [%],inhibition [6] [%],inhibition [7] [%],inhibition [8] [%],inhibition [9] [%],inhibition [10] [%],inhibition [11] [%],inhibition [12] [%],inhibition [13] [%],inhibition [14] [%],inhibition [15] [%],inhibition [16] [%],inhibition [17] [%],inhibition [18] [%],inhibition [19] [%],inhibition [20] [%]
CCn1cc(-c2ccnc3[nH]ccc23)c(-c2cccc(NC(=O)Nc3ccc(OCc4ccccc4)cc3)c2)n1,2.24,-0.37,1.67,-0.66,3.32,1.2,0.5,1.03,4.92,1.2,-2.25,1.86,-0.28,0.6,-0.67,1.82,-1.06,-0.17,-0.76,1.61
COc1cc2ncn(-c3cc(OCc4ccccc4C(F)(F)F)c(C(=O)N(C)C)s3)c2cc1OC,1.18,1.04,14.8,-0.38,2.7,0.49,8.59,-0.9,0.6,-1.75,-0.49,-1.72,1.17,0.72,3.28,-1.48,1.32,-0.7,-0.07,-0.75
CNC(=O)c1cc(-c2ccc(F)cc2)cc(-c2ccc(S(=O)(=O)N3CCCC3)cc2)c1N,2.93,1.2,1.2,1.39,-2.02,0.91,2.02,-0.49,1.09,0.94,1.06,3.1,3.89,-1.57,1.17,8.01,11.8,6.61,8.16,10.6
